Compounds with a hit are over-represented: about 27% of the library has one in this group of screens.
CYP2C19 inhib = human CYP2C19 inhibition. CYP2C19 Supersomes, luciferin-H EGE luminescence, 30 min. inhibition, % at 5 µM. P33261. hit rate 21% among 96,000;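 active = CYP2C19 inhibition above a set limit at 5 µM in the primary screen, cut at about 50% in these data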;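 also: plate controls were negative control wells for no effect and 2.5 mM tranylcypromine positive control for full effect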
CYP2C9 inhib = human CYP2C9 inhibition. CYP2C9 Supersomes, luciferin-H conversion, luminescence. inhibition, % at 5 µM. hit rate 20% among 96,000;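 active = blocking of liver enzyme CYP2C9 beyond about 50% at 5 µM, limit read from the data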
EphB4 antag = blocks human EphB4 binding to ephrin-B2. inhibition, % at 7 µM. P54760. hit rate 0.15% among 97,000. EphB4 LBD / TNYL-RAW-Alexa532 peptide, fluorescence polarization;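 active = inhibition above the screen-wide mean inhibition plus 3 SD, cut at about 15% in these data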;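 also: 0% = DMSO wells and 100% = excess unlabeled TNYL-RAW peptide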
Target sequence (P54760 whole entry, looked up, the tested form may be a part): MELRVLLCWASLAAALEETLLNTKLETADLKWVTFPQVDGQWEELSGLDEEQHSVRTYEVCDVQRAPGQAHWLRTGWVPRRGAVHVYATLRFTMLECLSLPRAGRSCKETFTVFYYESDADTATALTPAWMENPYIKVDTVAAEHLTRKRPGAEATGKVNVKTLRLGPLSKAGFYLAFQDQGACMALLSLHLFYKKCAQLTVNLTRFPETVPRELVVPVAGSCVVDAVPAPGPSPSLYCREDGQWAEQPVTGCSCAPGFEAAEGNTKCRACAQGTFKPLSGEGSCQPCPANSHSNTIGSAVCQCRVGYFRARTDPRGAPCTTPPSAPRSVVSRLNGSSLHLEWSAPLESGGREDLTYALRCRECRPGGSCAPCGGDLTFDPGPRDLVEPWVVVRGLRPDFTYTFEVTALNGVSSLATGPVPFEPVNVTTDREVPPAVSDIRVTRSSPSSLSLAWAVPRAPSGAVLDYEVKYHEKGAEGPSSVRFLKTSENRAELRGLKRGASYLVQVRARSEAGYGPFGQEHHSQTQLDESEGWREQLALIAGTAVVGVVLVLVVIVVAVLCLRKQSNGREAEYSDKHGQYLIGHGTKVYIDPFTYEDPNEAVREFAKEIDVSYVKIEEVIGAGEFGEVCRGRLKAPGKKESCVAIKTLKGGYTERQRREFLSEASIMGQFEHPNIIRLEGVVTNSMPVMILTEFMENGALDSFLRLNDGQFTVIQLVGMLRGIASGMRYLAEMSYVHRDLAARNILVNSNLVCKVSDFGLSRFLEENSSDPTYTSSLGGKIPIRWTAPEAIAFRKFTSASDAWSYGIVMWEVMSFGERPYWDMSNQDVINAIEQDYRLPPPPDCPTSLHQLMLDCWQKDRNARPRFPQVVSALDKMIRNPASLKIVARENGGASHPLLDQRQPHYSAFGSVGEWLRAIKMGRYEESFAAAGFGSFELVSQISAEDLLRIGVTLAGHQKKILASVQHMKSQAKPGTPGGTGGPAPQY
CYP2C19 act = cytochrome P450 2C19 (human) activation. recombinant CYP2C19, luciferin-H EGE luminescence; hits give high values; 0 = fully inhibited enzyme, 1 = untreated enzyme. P33261. activation factor at 5 µM. 96,000 tested, under 10 active. AID 1025;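 active = activation factor of at least 2 at 5 µM in the primary screen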;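 also: 0 = wells with 2.5 mM tranylcypromine and 1 = vehicle-only wells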
CYP2C9 activ = increases human cytochrome P450 2C9 activity; hit rate 1.4% among 96,000; activation factor at 5 µM; P11712; recombinant CYP2C9, luciferin-H conversion, luminescence; hits give high values; factor 1 = untreated enzyme, 0 = blocked; AID 1024;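 active = activation factor of 2 or more for CYP2C9 at a 5 µM dose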;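 also: 0 = sulfaphenazole-blocked wells and 1 = vehicle-only wells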
Starred values were filed as active, the others as inactive; · = no result given.

SMILES	CYP2C19 inhib	CYP2C9 inhib	EphB4 antag	CYP2C19 act	CYP2C9 activ
CCCn1c(SCC(=O)N2CCN(c3ccccc3)CC2)nc2ccccc2c1=O	97*	93*	-2	0	0.1
COc1cc(C(=O)Oc2c(CN3CCOCC3)cc(Cl)c3cccnc23)cc(OC)c1OC	66*	37	1	0.3	0.6
O=[N+]([O-])c1cccc(S(=O)(=O)N2CCC(c3nc(-c4ccncc4)no3)CC2)c1	38	60*	-4	0.6	0.4
S=C(NCCc1ccccc1)Nc1ccc(Cl)cc1Cl	86*	46	-6	0.1	0.5
CCn1c(SCc2nc3ccccc3[nH]2)nnc1-c1cccs1	99*	33	-4	0	0.7
O=C(Oc1cccc(-c2cnc3ccccc3n2)c1)c1ccco1	8	9	-1	0.9	0.9
c1cncc(-c2nc3cc(Cc4ccc5oc(-c6cccnc6)nc5c4)ccc3o2)c1	-1	39	·	1	0.6
CC(C)c1ccc(CNCc2ccccc2)cc1	75*	8	3	0.2	0.9
Cc1cc2oc(C(=O)N(Cc3ccccc3)C3CCS(=O)(=O)C3)cc(=O)c2cc1Cl (stereo not given)	62*	80*	-10	0.4	0.2
CN(C)c1ncc(S(=O)(=O)c2ccccc2)c(-c2ccccc2Cl)n1	76*	32	-2	0.2	0.7
Cc1c(C(=O)OCC(C)C)[nH]c2c1C(=O)CC(c1ccco1)C2 (stereo not given)	10	38	2	0.9	0.6
Cc1[nH]c2ccccc2c1CC(=O)O	2	-5	0	1	1.1
COc1ccc(CCNC(=O)CCS(=O)(=O)c2ccc(C)cc2)cc1OC	12	13	9	0.9	0.9
CCOC(=O)c1cc(=O)n2nc(-c3ccc(C)cc3)nc2s1	10	13	3	0.9	0.9
Cc1ccccc1S(=O)(=O)Nc1nc2ccccc2nc1NCCO	19	100*	14	0.8	0
Cc1onc(-c2ccccc2)c1-c1nc2ccccc2c(=O)o1	51*	35	4	0.5	0.6
CC1Cc2ccccc2N1C(=O)CSC1=NCCS1 (stereo not given)	14	-19	-5	0.9	1.2
COC(=O)c1ccccc1OCc1cccc(C)n1	18	36	2	0.8	0.6
COC(=O)/C(=C\Nc1ccc(Cl)c2ccccc12)c1ncc(C(F)(F)F)cc1Cl	33	76*	7	0.7	0.2
CS(=O)(=O)N(CCc1ccccc1)CC(=O)N1CCc2ccccc2C1	68*	54*	-4	0.3	0.5
COc1ccc(N2CCN(CC(=O)Nc3cc(C)on3)CC2)cc1	-8	8	0	1.1	0.9
CCCC(c1nnnn1CC(=O)OCC)N(Cc1cc2c(C)cc(C)cc2[nH]c1=O)C1CCCC1 (stereo not given)	28	27	2	0.7	0.7
CCN(CC)CCN1C(=O)C(O)=C(C(=O)c2cccs2)C1c1ccc(C)o1 (stereo not given)	1	-1	-2	1	1
CCOC(=O)CSc1cc(=O)n(C)c2cc(Cl)ccc12	64*	51*	5	0.4	0.5
COc1ccc(S(=O)(=O)N(CC(C)C)CC(C)C)c2cccnc12	44	92*	2	0.6	0.1
SMILES	CYP2C19 inhib	CYP2C9 inhib	EphB4 antag	CYP2C19 act	CYP2C9 activ
Cc1ccc2nc(NC(=O)COC(=O)c3ccco3)sc2c1	-2	5	-4	1	0.9
COC(=O)c1ccccc1NC(=O)Nc1cccs1	·	·	8	·	·
Cc1cn(CC2COC(C)(C)O2)c(=O)[nH]c1=O (stereo not given)	-6	-8	-4	1.1	1.1
COc1cc(NC(=O)CCn2c(=O)[nH]c3ccsc3c2=O)cc(OC)c1	·	·	-5	·	·
O=C(N/N=C/C1CCCCC1)c1cc(Cl)ccc1O	10	40	4	0.9	0.6
CN1CCN(CCCNC(=O)Nc2cccc3ccccc23)CC1	-12	-9	-8	1.1	1.1
COc1ccc(OC)c(NC(=O)C2CCCN(S(=O)(=O)c3cccc4nsnc34)C2)c1 (stereo not given)	67*	34	-5	0.3	0.7
Cc1ccc(-c2nnc(N3CCN(C(=O)COc4ccccc4)CC3)c3ccccc23)cc1	79*	87*	-3	0.2	0.1
Cc1ccc(-n2c(SCc3cc(=O)n4ccsc4n3)nnc2-c2cccnc2)c(C)c1	12	35	0	0.9	0.7
O=C(c1ccc(Br)o1)N1CCN(c2ncccn2)CC1	17	26	-7	0.8	0.7
CCCC(=O)Nn1cnc2c(c1=O)C1(CCCCC1)Cc1ccccc1-2	50*	64*	0	0.5	0.4
Cn1c(=O)n(C)c2cc(NS(=O)(=O)c3ccc4c(c3)CCCC4)ccc21	95*	21	-12	0	0.8
CCOC(=O)c1cnc2ccc(Cl)cc2c1NCCN(C)C	·	·	7	·	·
O=C(NCc1ccccn1)c1ccc(Br)s1	6	15	1	0.9	0.9
COc1cc(NC(=O)CN2CCN(S(=O)(=O)c3ccc(C(C)C)cc3)CC2)cc(OC)c1	74*	30	9	0.3	0.7
O=C(CN1CCN(S(=O)(=O)c2ccc(F)cc2)CC1)Nc1cccc(C(F)(F)F)c1	41	4	-1	0.6	1
O=C(CCCc1ccccc1)Nc1cccc2c1CCCC2	-1	-157	1	1	2.6*
CCOCCNC(=O)c1ccc2c3c(cccc13)CC2	43	-243	-3	0.6	3.4*
CCOC(=O)c1sc(NC(=O)CSc2nnc(C(C)C)n2CC)nc1C	10	13	4	0.9	0.9
COc1ccc(C2Nc3ccccc3C(=O)N2Cc2ccccc2)cc1COc1ccccn1 (stereo not given)	54*	61*	-10	0.5	0.4
O=C(Nc1ccccc1C(=O)N1CCCCC1)C1CCCCC1	6	56*	·	0.9	0.4
O=C(c1ccco1)N1CCN(S(=O)(=O)c2ccc(S(=O)(=O)NC3CC3)cc2)CC1	4	20	8	1	0.8
Cc1ccc(CNC(=O)C2c3ccccc3C(=O)N3CCc4ccccc4C23)o1 (stereo not given)	2	19	-2	1	0.8
Cc1cc2nc(-c3ccc(SCC(=O)N4CCc5ccccc54)nc3)[nH]c2cc1C	16	27	-2	0.8	0.7
Cc1ccc(S(=O)(=O)NC(=O)NCc2ccccc2)cc1	-4	3	-5	1	1
O=C(Cn1nc(-c2ccccc2F)ccc1=O)NCc1ccc2c(c1)OCO2	72*	56*	6	0.3	0.4
CCN(CC(=O)Nc1c(C(=O)OC)[nH]c2ccc(Cl)cc12)c1ccc2c(c1)OCO2	88*	97*	-2	0.1	0
